About 79,000 compounds went through this panel and 15% of them were active in at least one assay; those are over-represented in the sample as a whole. Values without a mark were called inactive. Active and inactive are the calls of the source. No stated cut-off is given here; in the data, active means growth inhibition above about 70%; inactive means the rest. *1 amine or outer side, *2 acyl side, *3 side chain or, on linkers, in order; H or OH if unused. Where a SMILES comes first, the peptide text is derived from it. Bridges are numbered along the chain shown (N, C = ends). Roman numbers before positions name the chains, in order. [ ]: non-standard residue; d: D form. ξ: configuration not given here. Actinocin(1to9) = Cc1c2oc3c(C)ccc(C(=O)[*:2])c3nc-2c(C(=O)[*:1])c(N)c1=O; NMeV = CN[CH](C(=O)O)C(C)C; ξD = NC(CC(=O)O)C(=O)O; Sar = CNCC(=O)O
Assays:
[1] = NCI Yeast Anticancer Drug Screen. Data for the rad50 strain (AID 155);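 further: 0% = growth of vehicle-only cultures of the same strain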; conditions: S. cerevisiae rad50 strain growth inhibition, stronger effect = higher value
Method in brief: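 Vehicle-treated cultures provide the reference for the growth inhibition reported for compound-exposed, repair-deficient yeast.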

[2] = NCI Yeast Anticancer Drug Screen. Data for the mec2-1 strain (AID 157); conditions: S. cerevisiae mec2-1 strain, stronger effect = higher value
Method in brief: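 Test agents were screened against the mec2-1 yeast strain, with defined DNA repair or cell cycle alteration. Growth was scored as inhibition against vehicle-only controls.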

[3] = NCI Yeast Anticancer Drug Screen. Data for the sgs1 mgt1 strain (AID 161);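 further: 0% = growth of cultures given vehicle only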; conditions: S. cerevisiae sgs1 mgt1 strain, stronger effect = higher value
Method in brief: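 Mutant yeast exposed to compound; growth scored against vehicle-only wells.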

[4] = NCI Yeast Anticancer Drug Screen. Data for the cln2 rad14 strain (AID 165);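 further: 0% = growth equal to vehicle treated cultures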; conditions: S. cerevisiae cln2 rad14 strain, stronger effect = higher value
Method in brief: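 Growth of compound-exposed yeast (cln2 rad14 genotype) measured and expressed as inhibition relative to vehicle.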

[5] = NCI Yeast Anticancer Drug Screen. Data for the bub3 strain (AID 167); conditions: S. cerevisiae bub3 mutant strain, stronger effect = higher value
Method in brief: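 Mutant yeast screening strain plus compound; vehicle-treated cultures serve as the 0% inhibition reference.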

[6] = NCI Yeast Anticancer Drug Screen. Data for the mlh1 rad18 strain (AID 175); conditions: S. cerevisiae mlh1 rad18 strain growth inhibition, stronger effect = higher value
Method in brief: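 In this whole-cell yeast screen, a strain with altered DNA damage repair is challenged with compound, and its growth is measured against matched vehicle-treated controls.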

[7] = at 5.0 µM (retest, dose inferred, filed as 0.5)
[8] = at 50.0 µM (retest, dose inferred, filed as 5.0)

| Structure (SMILES) | growth inhibition [1, 7] | growth inhibition [1, 8] | growth inhibition ([1]; at 50.0 µM) | growth inhibition [2, 7] | growth inhibition [2, 8] | growth inhibition ([2]; at 50.0 µM) | growth inhibition [3, 7] | growth inhibition [3, 8] | growth inhibition ([3]; at 50.0 µM) | growth inhibition [4, 7] | growth inhibition [4, 8] | growth inhibition ([4]; at 50.0 µM) | growth inhibition [5, 7] | growth inhibition [5, 8] | growth inhibition ([5]; at 50.0 µM) | growth inhibition [6, 7] | growth inhibition [6, 8] | growth inhibition ([6]; at 50.0 µM) |
| --- | --- | --- | --- | --- | --- | --- | --- | --- | --- | --- | --- | --- | --- | --- | --- | --- | --- | --- |
| CC1=CC(=NC(=O)CBr)C=C/C1=N\S(=O)(=O)c1ccccc1 | 65% | 99% (active) | 56.5% | 44% | 100% (active) | 33.2% | 46% | 100% (active) | 55% | 42% | 81% (active) | 28.3% | 46% | 97% (active) | 84.5% (active) | 55% | 99% (active) | 56.1% |
| CC1(O)CCCCCC1 | -13% | 74% (active) | 85% (active) | -29% | 58% | 69.7% | -7% | 54% | 88.2% (active) | 28% | 68% | 77.7% (active) | 3% | 74% (active) | 84.2% (active) | 16% | 91% (active) | 71.1% (active) |
| CCOC(=O)c1c(C)[nH]c2ccc(O)cc12 | 6% | 15% | 98.3% (active) | 1% | -3% | 96% (active) | -13% | 20% | 97% (active) | -12% | -10% | 94.3% (active) | -24% | 5% | 97.3% (active) | -6% | 50% | 96.9% (active) |
| CCC(C)C1NC(=O)C(NC(=O)c2c3nc4c(C(=O)NC5C(=O)NC(C(C)CC)C(=O)N6CCCC6C(=O)N(C)CC(=O)N(C)C(C(C)C)C(=O)OC5C)ccc(C)c4oc-3c(C)c(=O)c2N)C(C)OC(=O)C(C(C)C)N(C)C(=O)CN(C)C(=O)C2CCCN2C1=O (configuration not stated) (I: TIP[Sar][NMeV] / II: TIP[Sar][NMeV]; ester I:1-I:C, II:1-II:C; linker I:N-II:N via Actinocin(1to9); configuration not given here) | 66% | 98% (active) | 91% (active) | 33% | 99% (active) | 93.7% (active) | 32% | 98% (active) | 92.5% (active) | 38% | 97% (active) | 90.7% (active) | 43% | 99% (active) | 92.6% (active) | 67% | 98% (active) | 88.3% (active) |
| NCC(=O)NC(CC(=O)O)C(=O)O (configuration not stated) (H-Gly-[ξD]-OH) | -1% | 10% | 12.7% | -6% | -12% | 9.15% | -10% | 20% | 13.2% | -2% | 14% | 1.05% | 9% | 9% | 8.05% | 8% | 16% | 32.2% |
| CC1(C)OC2C(COC(c3ccccc3)(c3ccccc3)c3ccccc3)OC(c3c[nH]c4c(N)ncnc34)C2O1 (configuration not stated) | 9% | 99% (active) | 98.9% (active) | 40% | 99% (active) | 99.1% (active) | -6% | 99% (active) | 99.2% (active) | -20% | 99% (active) | 97.7% (active) | 10% | 99% (active) | 98.8% (active) | 25% | 99% (active) | 98.7% (active) |
| COc1cc2c(c(OC)c1OC)-c1ccc(NCc3ccccc3)c(=O)cc1[C@@H](NC(C)=O)CC2 | 17% | 96% (active) | 49% | 9% | 89% (active) | 80.8% (active) | 16% | 98% (active) | 68.3% | 18% | 98% (active) | 73.7% (active) | 14% | 88% (active) | 68.3% | 16% | 97% (active) | -53.5% |
| CC(C)=C1C=C2CC[C@@H]3[C@](C)(CCC[C@@]3(C)C(=O)O)[C@H]2CC1 | -1% | 93% (active) | 88.3% (active) | 3% | 95% (active) | 90.2% (active) | 2% | 95% (active) | 91% (active) | -4% | 91% (active) | 90.3% (active) | -1% | 94% (active) | 85.8% (active) | 0% | 94% (active) | 88.5% (active) |
| CC[n+]1ccc(Nc2ccc(NC(=O)c3ccc(Nc4cc[n+](CC)c5ccc([N+](=O)[O-])cc45)cc3)cc2)cc1 | 84% (active) | 97% (active) | 99% (active) | 14% | 97% (active) | 99% (active) | 84% (active) | 98% (active) | 99.5% (active) | 72% (active) | 96% (active) | 97% (active) | 72% (active) | 97% (active) | 99.1% (active) | 82% (active) | 97% (active) | 97.8% (active) |
